# Data as given in PubChem BioAssay.
# Values without a mark were called inactive. The rule behind the calls is not given here.
# Molecular target: Pantothenate synthetase (Mycobacterium tuberculosis (strain ATCC 25618 / H37Rv)) (UniProt P9WIL5)
# Experiment: Recombinant Mtb pantothenate synthetase (PanC) inhibitors, coupled enzyme, confirmatory (AID 375);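 note: 0% = full reaction with vehicle and 100% = no enzyme background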
# Details: coupled enzyme assay; at 10 µM, hits give high values
# Pantothenate synthetase (Mycobacterium tuberculosis (strain ATCC 25618 / H37Rv)), sequence (P9WIL5 whole entry, looked up): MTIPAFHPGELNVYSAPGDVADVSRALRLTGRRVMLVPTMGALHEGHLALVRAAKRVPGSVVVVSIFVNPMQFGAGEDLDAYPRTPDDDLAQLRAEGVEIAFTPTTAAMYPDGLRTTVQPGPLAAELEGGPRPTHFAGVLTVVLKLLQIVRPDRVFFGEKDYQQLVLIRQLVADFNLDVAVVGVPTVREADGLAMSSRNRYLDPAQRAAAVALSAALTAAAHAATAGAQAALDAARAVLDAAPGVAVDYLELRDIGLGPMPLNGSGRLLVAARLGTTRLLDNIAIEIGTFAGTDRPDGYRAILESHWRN
row,SMILES,inhibition [%]
1,CCOc1ccc2c(c1)sc1nc(C(=O)OC)cc(=O)n12,0
2,CCCCn1c(SCC(=O)NCc2ccccc2)nc2ccc(N3CCOCC3)cc2c1=O,0
3,COc1cccc(C(=O)NC2=NCCS2)c1,0
4,O=S(=O)(NC1=NCCC1)c1cccs1,0
